Screens from PubChem.
HT1080-NT tox: kills 2HG-producing HT-1080-NT fibrosarcoma cells | HT-1080-NT fibrosarcoma viability, CellTiter-Glo ATP luminescence, 48 h | Potency, µM (doses to about 46.1 µM), for inactives: top-dose activity, negative = less viability, usual class: cytotoxic | 360,000 tested, 1.6% active | AID 686970;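 further: NT is the 2HG producing partner of a matched IDH1 knockdown line; 0% = DMSO-treated cells and -100% = media-only wells without cells; nearly all actives have a fitted effect of over 55% in size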
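Luminescent CellTiter-Glo readout after 48 hours of compound exposure at 37 degrees C defined viability of HT-1080-NT cells. Activity was normalized to DMSO wells and cell-free media wells; concentration-response curves were fitted and assigned curve classes.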
ATXN2 expr inh: inhibitors of ATXN2 expression. HEK-293 ATXN2-luciferase reporter, luminescence, 24 h. Potency, µM (doses to about 57 µM), for the others: at the highest dose activity change, negative = inhibition, hits mostly inhibitors. 360,000 tested, 0.72% active. AID 1745845; further: on the % scale 0 is the no-effect control and ±100 the full control effect; nearly all actives have a fitted effect of over 55% in size
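qHTS (up to 57 uM final) was run with 24 h compound exposure of reporter cells at 37 °C. Each well was multiplexed: SteadyGlo luminescence measured ATXN2-luciferase expression after a fluorogenic Gly-Phe-AFC viability readout (25 uM final).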
ATXN viability: cell viability loss in ATXN counter-screen; S2 cells (HEK-293 line with an ATXN2-luciferase reporter) viability, CellTiter-Fluor protease fluorescence, 24 h; Potency, µM (titrated, usually from 56.7 µM), actives largely listed as cytotoxic; 400,000 tested, 0.49% active; AID 651635; further: nearly all actives have a fitted effect of over 40% in size
HT1080 IDH1KD tx: toxicity to HT-1080 IDH1 knockdown cells (counter line). 360,000 tested, 2% active. Potency, µM (doses to about 46.1 µM), inactives show at the highest dose activity, negative = toxicity, hits mostly cytotoxic. AID 686971. HT-1080 IDH1 knockdown viability, ATP luminescence, 48 h;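 further: 0% = DMSO wells and -100% = cell-free medium wells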
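After a 2 h attachment period, IDH1KD HT-1080 cells took pin-transferred compound for 48 h at 37 °C; ATP-based luminescence after 10 min room-temperature reagent incubation reported viability.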
TGFb inhibitor: inhibitors of TGF-b signaling; HepG2 CAGA-GFP TGF-b/SMAD3 reporter, GFP fluorescence, 18 h; TGF-beta stimulated, 500 pg/mL final; Potency, µM (doses to about 46.1 µM), for inactives: at the highest dose activity, negative = inhibition, actives largely listed as inhibitors; 410,000 tested, 1.2% active; AID 588855; further: on the % scale 0 is the no-effect control and ±100 the full control effect; nearly all actives have a fitted effect of over 65% in size
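Cell-based qHTS in HEPG2 carrying a CAGA-GFP Smad reporter; compounds added before 500 pg/mL final TGF-beta, 18 h incubation at 37 degrees C, GFP fluorescence quantified per cell by imaging cytometry.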
HepG2 viability: counter-screen for TGF-b inhibitors: cytotoxicity in HepG2 cells. AID 588856. Potency, µM (highest dose often 46.1 µM), inactives show top-dose activity change, negative = cytotoxicity, actives largely listed as cytotoxic. HepG2 CAGA-GFP viability, ATP luminescence, 18 h. 410,000 tested, 0.76% active
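HepG2 CAGA-GFP cells (1000/well, DMEM with 1% FBS) received compound, then TGF-beta at 500 pg/mL final, and were incubated 18 hours at 37 degrees C. Viability was read by CellTiter-Glo luminescence. Media-only wells were set as complete cell-killing and DMSO as no toxicity.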
An asterisk follows results filed as active; i = inactive; ? = inconclusive; . = no result shown; [ ] = another dose, or the depositor's remark. Rows were chosen to be rich in hits. Some 3.8% of all compounds tested hit in one or more screens of this group. The call rests on the fitted dose curve; in most records, active means well fitted curve in the direction sought with a large enough effect; inconclusive means small, poorly fitted or top-dose-only effect, or another doubt; inactive means no such curve, though single readings can be large; an effect the other way counts as inactive or inconclusive. Potency means the concentration at half of the fitted maximal effect.

SMILES	HT1080-NT tox	ATXN2 expr inh	ATXN viability	HT1080 IDH1KD tx	TGFb inhibitor	HepG2 viability
COc1ccc2[nH]c3c(N4CC(C)OC(C)C4)ncnc3c2c1 (stereo not drawn)	-15.0%	-31.1%	i	-2.1%	0.3%	-0.9%
CCOc1ccc(/C=N/NC(=O)c2c(C)n(C)c3ccc(OC)cc23)cc1	?	-11.3%	i	?	?	26.5%
CC(C)Cc1ccc(-c2cc3nc(NCCCn4ccnc4)ccn3n2)cc1	16.4µM*	4.7%	i	?	?	-52.2%
Oc1ccc(N=Cc2ccc(OCc3ccccc3)cc2)cc1	?	.	?	?	11.2µM*	-106.4%
C=C[C@]1(C)C=C2CC[C@H]3[C@@](C)(CCC[C@@]3(C)C(=O)O)[C@@H]2CC1	-7.4%	8.4%	i	-8.0%	?	-70.0%
N#CC1=C(N)N2C(=C(C#N)C1c1cccc(Br)c1)Nc1ccccc12 (stereo not drawn)	?	?	.	?	3.16µM*	-50.2%
COc1ccc(Br)cc1CN1CCN(Cc2c[nH]c3ccccc23)CC1	?	?	i	20.6µM*	?	-96.6%
Cc1ccccc1Cn1nnc2c1C(=O)c1ccccc1C2=O	-9.0%	-16.6%	i	23.1µM*	3.55µM*	-88.3%
Cc1cccc(-n2ncc(C(=O)NCc3ccc4c(c3)OCO4)c2C2CCN(C(=O)OC(C)(C)C)CC2)c1	.	.	.	.	-24.8%	-7.2%
CC(C)c1ccc(NC(=O)Cn2cc(S(=O)(=O)Cc3ccccc3Cl)c3ccccc32)cc1	.	.	.	.	?	-42.7%
COc1ccc2c(c1)c1ccc3c(c1n2C)C(=O)C=CC3=O	-2.0%	.	i	-5.1%	?	-21.7%
C[C@H](CO)N1C[C@H](C)[C@@H](CN(C)CC2CCCCC2)Oc2c(NC(=O)Cc3ccccc3)cccc2C1=O	-11.6%	?	31.6µM*	-18.9%	15.8µM*	15.8µM*
COCCCNC(=O)C[C@H]1C[C@H](C(=O)N(C(C)C)C(C)C)[C@@]2(C)c3[nH]c4cc(-c5ccco5)ccc4c3CCN2C1=O	-3.0%	-17.9%	i	1.2%	11.2µM*	-22.1%
CC(O)/C=C/c1ccc2ccccc2n1 (stereo not drawn)	?	67.1%	?	11.2µM*	1.9%	-45.0%
COc1ccccc1/C=C1\CCCC2=C1Nc1nnnn1C2c1ccccc1OC (stereo not drawn)	-16.2%	-12.0%	i	?	12.6µM*	-35.1%
O=C(O)c1cccc(NC2=C(Cl)C(=O)c3ccccc3C2=O)c1	?	?	25.1µM*	16.4µM*	?	-85.6%
Cc1ccc(Cl)cc1N1CCN(CC(=O)Nc2ccc(CN3CCCCC3)cc2)CC1	20.6µM*	-36.8%	?	23.1µM*	24.2%	-45.8%
CCCCCCCCN1C(=O)[C@H](CC(=O)NCC2CCCCC2)C[C@@]2(C(=O)OCC)CCCC=C12	2.5%	?	?	-13.6%	.	.
FC(F)(F)c1cccc(Nc2c3c(nc4ccc(Cl)cc24)CCC3)c1	.	.	.	.	17.8µM*	-75.3%
CCCC1=Nc2cc(C(=O)NCCCOCC)ccc2Sc2ccccc21	1.64µM*	-11.6%	?	0.731µM*	?	-19.1%
CN(CCCNC(=O)c1cc2c(=O)n(C)c3ccccc3c2s1)Cc1ccccc1	.	-19.2%	?	.	-4.7%	-25.2%
Cc1cc(Sc2ccc([N+](=O)[O-])cn2)ccc1Br	-12.8%	-20.2%	.	3.0%	29.9%	12.8%
COc1ccccc1N=Nc1nc(-c2ccccc2)c(-c2ccccc2)[nH]1	-17.1%	-9.2%	35.5µM*	?	?	-42.9%
Cc1ccc(-c2nnc(Nc3ccc(Br)cc3)c3ccccc23)cc1S(=O)(=O)NCC1CCCO1 (stereo not drawn)	.	-9.7%	i	.	?	-14.4%
CC(=C(CCOC(=O)C(C)C)SSC(CCOC(=O)C(C)C)=C(C)N(C=O)Cc1cnc(C)nc1N)N(C=O)Cc1cnc(C)nc1N	.	-15.4%	i	.	.	.
SMILES	HT1080-NT tox	ATXN2 expr inh	ATXN viability	HT1080 IDH1KD tx	TGFb inhibitor	HepG2 viability
Cc1cnc(Nc2cccc(CN3CCOCC3)c2)nc1Nc1cccc(S(=O)(=O)NC(C)(C)C)c1	.	8.2%	.	.	.	.
CCn1c2ccc(C)cc2c2nnc(SCCN3CCCCC3)nc21	?	-18.8%	i	23.1µM*	-6.7%	-22.3%
Cc1oc(-c2ccccc2)nc1CCC(=O)c1ccc(CC2SC(=O)NC2=O)cc1 (stereo not drawn)	.	3.4%	i	.	.	.
O=C(O)c1cccc(-c2nc3ccccc3[nH]2)c1	-2.9%	14.1µM*	i	-14.6%	-8.3%	-16.9%
O=C(C=CC=Cc1ccc2c(c1)OCO2)N1CCCCC1	.	45.9%	.	.	.	.
COc1cccc(-c2csc(N3CCN(CC(=O)NNC(=O)c4ccc(Cl)cc4)CC3)n2)c1	?	-9.6%	i	11.2µM*	?	-28.9%
CC(C)c1ccc(NC(=O)Nc2nc(C(N)c3ccccc3Cl)cs2)cc1 (stereo not drawn)	?	?	.	?	?	-102.2%
COc1cc(/C=N/NC(=O)C2COc3ccccc3O2)ccc1O (stereo not drawn)	-2.6%	11.0%	i	-1.1%	-1.2%	-10.5%
COc1cc(CN2CCCC(n3cc(C(=O)N4CCCCC4)nn3)C2)cc(OC)c1OC (stereo not drawn)	.	.	i	.	.	.
Cc1ccc(-n2nc3c(N4CCC(C(=O)NCc5ccc(C)o5)CC4)nnc(C)c3c2C)cc1	20.6µM*	?	i	18.4µM*	?	-27.5%
Cc1ccc(-c2nc3sc(CCNC(=O)c4ccc(F)c(F)c4)c(C)n3n2)cc1	.	8.8%	i	.	-29.2%	-28.1%
CCOc1ccc(NC(=O)C[n+]2ccc(N(C)C)cc2)cc1	3.9%	-0.7%	i	?	4.5%	0.3%
O=C(c1ccccc1)N1CCC(c2nc(-c3ccc(S(=O)(=O)N4CCOCC4)cc3)no2)CC1	-1.9%	-19.6%	?	-12.2%	-25.1%	-35.3%
O=S(=O)(Nc1ccc(-n2cccc2)cc1)c1ccc(Cl)c(Cl)c1	?	.	i	-2.5%	11.2µM*	-102.5%
CC(NC(=O)Nc1ccc([N+](=O)[O-])cc1)C(c1ccccc1)N1CCOCC1 (stereo not drawn)	-25.0%	6.3%[11.3 µM]	i	12.1%	-4.2%	-4.0%
CCCCCc1cc(=O)oc2c(C(CCN(CC)CC)c3ccc(N(C)C)cc3)c(OC)cc(OC)c12 (stereo not drawn)	18.4µM*	?	25.1µM*	-25.0%	?	-108.6%
Cc1oc(-c2ccc(C(=O)NCCN(C)C)cc2)nc1CS(=O)(=O)c1ccccc1	.	-11.9%	i	.	-7.6%	-3.6%
O=C(Nc1cccc2c1CCCC2)c1cc([N+](=O)[O-])ccc1Cl	16.4µM*	25.1µM*	i	20.6µM*	?	-46.0%
c1ccc(COc2ccc(OCCCNC3CCCC3)cc2)cc1	23.1µM*	1.8%	i	?	?	-67.9%
CCn1c(C(=O)OC)cc2c1ccn2-c1ccc(F)cc1	5.0%	61.0%	i	?	11.1%	12.6µM*
CCc1ccc(-c2cc(C(=O)Nn3cnnc3)c3ccccc3n2)cc1	10µM*	?	i	14.1µM*	?	8.91µM*
